# Bioassay records as filed in PubChem BioAssay.
# CHRM1 agonist – human M1 muscarinic receptor agonism | AID 588814 | activation, % at 3 µM | 0.33% of 360,000 active | CHO-K1 hM1, Fluo-8 calcium fluorescence, agonist mode; 0% DMSO, 100% acetylcholine EC100;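 active = activation above the run's mean compound activation plus 3 SD, cut at about 16% in these data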;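 note: peak over basal fluorescence ratio within a 140 s kinetic read after compound addition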
# Target sequence (P11229 whole entry, looked up): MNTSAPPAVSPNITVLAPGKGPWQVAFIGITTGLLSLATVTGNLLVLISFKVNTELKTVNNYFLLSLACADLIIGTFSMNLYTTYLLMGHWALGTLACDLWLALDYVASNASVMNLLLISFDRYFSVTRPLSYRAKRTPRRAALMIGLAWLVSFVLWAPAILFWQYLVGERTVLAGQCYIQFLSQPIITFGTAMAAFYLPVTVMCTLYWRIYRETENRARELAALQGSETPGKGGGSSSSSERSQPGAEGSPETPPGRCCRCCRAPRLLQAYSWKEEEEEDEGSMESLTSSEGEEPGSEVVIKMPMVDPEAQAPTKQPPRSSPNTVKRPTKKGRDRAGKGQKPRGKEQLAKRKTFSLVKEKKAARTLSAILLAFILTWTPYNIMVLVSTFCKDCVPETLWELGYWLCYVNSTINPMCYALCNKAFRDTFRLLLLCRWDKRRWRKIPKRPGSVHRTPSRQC
# CHRM1 PAM – potentiates human M1 receptor response to acetylcholine | P11229 | CHO-K1 hM1, Fluo-8 calcium fluorescence, ACh EC20; 0% = ACh EC20, 100% = maximal ACh | activation, % at 3 µM | 0.088% of 360,000 active; in the data active = activation above about 19%, passing the limit was not always enough
# CHO-K1 Ca PAM – nonselective activator or artifact in parental CHO-K1 calcium assay; 0.02% of 360,000 active; activation, % at 3 µM; ATP EC20, Fluo-8 calcium fluorescence; 0% at ATP EC20, 100% at ATP max; AID 602247;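 active = activation above the run cutoff, the mean activation of all test compounds plus 3 SD, cut at about 40% in these data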;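 note: peak over basal fluorescence ratio in a 140 s read after ATP addition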
# CHO-K1 Ca antag – nonselective inhibitor or artifact in parental CHO-K1 cells; ATP-induced calcium, Fluo-8 fluorescence; inhibition, % at 3 µM; 0.6% of 360,000 active; AID 602250;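 active = inhibition above a per-plate cutoff, the plate's mean sample inhibition plus 3 SD, cut at about 24% in these data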;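 note: 0% = DMSO plus EC80 ATP and 100% = DMSO alone without ATP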
# M1 ag parental – M1 agonist counterscreen hit in parental CHO-K1 cells. activation, % at 3 µM. 0.48% of 360,000 active. AID 602248. Fluo-8 calcium fluorescence; scaled to maximal ATP response, vehicle zero; in the data active = activation above about 15%;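 note: untransfected CHO-K1 host cells lacking M1 receptor as counterscreen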
# M1 antag – human CHRM1 antagonism | inhibition, % at 3 µM | P11229 | CHO-K1 hM1, Fluo-8 calcium fluorescence, ACh EC80 antagonist | 1.3% of 360,000 active | AID 588852;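 active = percent inhibition above its own plate's cutoff, namely the mean of that plate's compound wells plus 3 SD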;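 note: peak over basal fluorescence ratio during 140 s after agonist addition; 0% = ACh EC80 plus DMSO and 100% = DMSO alone without agonist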
# * marks the source's active call; other numbers are inactive results; . = no result given. Rows were chosen to be rich in hits. Some 2.3% of all compounds tested hit in one or more screens of this group.
SMILES,CHRM1 agonist,CHRM1 PAM,CHO-K1 Ca PAM,CHO-K1 Ca antag,M1 ag parental,M1 antag
CCCCc1c(Cc2cccc(F)c2)ncn1CCc1ccccc1OC,.,.,12,-19,6,.
COc1ccc(/C=N/NC(=O)/C(=C/c2ccccc2)CCO)cc1,-5,29*,-4,-3,0,2
COc1ccc2c(c1)OC[C@H]1[C@H]2N2C(=O)c3cc(F)ccc3NC(=O)[C@@]2(C)[C@H]1c1ccccc1,-7,-30,12,-24,1,83*
COC(=O)C1CCN(C(=O)COC(=O)CCc2nc3ccccc3c(=O)[nH]2)CC1,-5,11,28,-10,1,-5
C[C@H](CO)N1C[C@H](C)[C@H](CN(C)S(=O)(=O)c2ccc(F)cc2)OCc2cnnn2CCCC1=O,-6,0,24,-10,2,-9
COc1cccc(S(=O)(=O)Nc2cccc(C(=O)N3CCCC3)c2)c1,-2,5,-9,6,2,5
CCN1C(=O)S/C(=C/c2c(OCc3ccc(C(=O)O)cc3)ccc3ccccc23)C1=O,29*,16,19,-10,2,0
CN(C)C(CNC(=O)c1ccc(S(=O)(=O)Nc2ccccc2)cc1)c1ccco1 (stereo unspecified),-6,-17,3,-3,3,27*
Cc1nnc2ccc(-c3cccc(NS(=O)(=O)c4ccccc4[N+](=O)[O-])c3)nn12,-7,-24,12,-16,1,32*
CC(=O)C[C@H](O)CC(=O)[C@H]1OC(=O)CC/C=C\Cc2ccccc21,2,18,-3,-6,0,-7
CCOc1cc(C(=O)Nc2cccc(OCC(=O)N3CCOCC3)c2)cc(OCC)c1OCC,8,1,-7,1,1,12
c1ccc(N2CC[N+]3(CCCC3)CC2)nc1,-9,-22,11,-8,0,54*
CCn1nc(C)c(CN2CCCC(CO)(Cc3cccc(Cl)c3)C2)c1C (stereo unspecified),-6,-23,8,-14,2,54*
O=C(CCn1c(=O)oc2ccccc21)NCc1ccc2c(c1)OCO2,-9,8,23,-8,0,-18
Cc1c(/C=N/NC(=O)c2sc3ccccc3c2Cl)cnn1C,-1,6,3,26*,0,-7
CCOCCCn1c(SCC(=O)Nc2ccccc2)nc2ccccc2c1=O,-6,-2,-24,35*,0,0
O=C(C[n+]1ccccc1)N1c2ccccc2Sc2ccccc21,-15,-38,-6,-7,0,100*
Cc1csc2c(=O)sc(NC(=O)c3cccs3)nc12,0,3,18,-10,1,-5
C[C@@H]1CN([C@@H](C)CO)C(=O)CCCn2nncc2CO[C@H]1CN(C)Cc1ccc(Oc2ccccc2)cc1,-12,-29,3,-3,0,40*
Cc1cc(/C=C(\C#N)C(=O)Nc2ccc(F)cc2)c(C)n1-c1ccc(N2CCOCC2)c([N+](=O)[O-])c1,-2,10,16,-8,1,-8
O=C(NCc1cccs1)c1cc(-c2ccc(O)cc2)on1,17*,4,-4,5,5,-16
CCN1CCN(C(=O)N(c2ccccc2)c2ccccc2)CC1,-9,-21,11,-9,1,42*
Cc1ccccc1C(=O)NNC(=O)c1cc(S(=O)(=O)N2CCOCC2)ccc1C,2,11,-4,-11,0,-3
Cc1nnc(NC(=O)CCN2C(=O)C3CC=CCC3C2=O)s1 (stereo unspecified),-1,3,4,-1,0,-7
CCN1C(=O)S/C(=C/c2ccc(Sc3nc4ccccc4[nH]3)o2)C1=O,0,-20,16,-3,9,31*
SMILES,CHRM1 agonist,CHRM1 PAM,CHO-K1 Ca PAM,CHO-K1 Ca antag,M1 ag parental,M1 antag
Cn1nc(C(F)(F)F)c(-c2cccc(C(F)(F)F)c2)c1NC(=O)c1ccco1,-8,6,8,-14,0,-5
Cc1ccc(-n2nnnc2SCn2nnc3ccccc3c2=O)cc1,-3,-9,-2,-3,2,25
Cc1ccc(C(=O)N2CCSC2=S)cc1,-4,-7,-8,26*,-1,10
CCOC(=O)c1cc(-c2ccccc2)n(CC(=O)N2CCCC2)c1C,-1,1,9,4,2,2
O=Cc1ccc(Sc2ncccn2)o1,-3,-1,11,-4,12,5
CN(Cc1ccccc1)C(=O)CN1CCN(C(c2ccccc2)c2ccccc2)CC1,1,-20,12,-6,1,86*
COc1ccccc1C1C(C#N)=C(N)Oc2cc(C)n(Cc3ccccn3)c(=O)c21 (stereo unspecified),-3,11,-4,16,0,-5
Cc1cc2c(c(=O)n1Cc1ccco1)C(c1cccnc1)C(C#N)=C(N)O2 (stereo unspecified),0,15,-8,26*,0,-3
O=C(COc1ccc(S(=O)(=O)NC2CCCCC2)cc1Cl)NCc1cccnc1,-1,8,-9,28*,0,7
Cc1nn(CC(=O)NCc2ccc(C(=O)O)cc2)c(C)c1[N+](=O)[O-],-1,-8,-15,24*,2,-3
COc1ccc(NC(=O)CSc2nnc(-c3ccoc3C)n2CC2CCCO2)cc1 (stereo unspecified),0,1,4,-4,0,27*
CCc1ccc(OCC(=O)NNC(=O)CNC(=O)c2ccc(Br)o2)cc1,-2,6,-1,-10,-1,-8
CCOc1ccc(N(C)S(=O)(=O)c2ccc(C)c(C(=O)Nc3nnc(C4CC4)s3)c2)cc1,1,11,15,-9,3,-11
C[C@@H]1CN([C@@H](C)CO)C(=O)CCCn2nncc2CO[C@@H]1CN(C)S(=O)(=O)c1ccc(Oc2ccccc2)nc1,-10,4,1,8,0,-17
C[C@H](CO)N1C[C@H](C)[C@@H](CN(C)S(=O)(=O)c2ccccc2)Oc2ccc(NC(=O)Cn3cnnn3)cc2C1=O,-10,-28,15,-17,1,34*
Cc1cccc(N2C(=O)c3cccc4c(N)ccc(c34)C2=O)c1,108*,-27,-15,35*,124*,43*
CC1=C/C(=C\C=C(C#N)C#N)N(C)c2ccccc21,22*,-6,2,4,27*,11
CC1CCCN(S(=O)(=O)c2ccc(C(=O)Nc3nnc(C4CC4)o3)cc2)C1 (stereo unspecified),-2,3,-12,25*,5,1
CC1(C)C(=O)Nc2ccccc2N1C(=O)COc1ccccc1C#N,-4,-2,3,-11,0,-4
O=C(Nc1nc(-c2ccccc2)cs1)c1ccccc1NS(=O)(=O)c1ccc(F)cc1,0,-23,-12,32*,14,42*
